Screening data: PubChem BioAssay, National Center for Advancing Translational Sciences (NCATS)
TDP1 cell CPT: qHTS for Inhibitors of human tyrosyl-DNA phosphodiesterase 1 (TDP1): qHTS in cells in presence of CPT; chicken DT40 Tdp1-/-;hTDP1 cells + 20 nM CPT, ATP luminescence, 48 h; Potency, µM (doses to about 46.2 µM), inactives show at the highest dose activity change, negative = growth inhibition, usual class: inhibitors; 420,000 tested, 12% active; further: potency means the concentration at half of the fitted maximal effect; nearly all actives have a fitted effect of over 55% in size
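Chicken DT40 Tdp1-/- cells stably complemented with human TDP1 were seeded at 400 cells/well in medium containing 20 nM camptothecin, exposed to pin-transferred compounds, and grown at 37 °C for at least 48 hr. Viability was read as ATP luminescence.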
ALOX12 inh: Primary qHTS assay for inhibitors of human arachidonate 12S-lipoxygenase (ALOX12): Round 2; Polyunsaturated fatty acid lipoxygenase ALOX12 (Homo sapiens), P18054; purified 12hLO, xylenol orange hydroperoxide absorbance; Potency, µM (titrated, usually from 108 µM), without a hit: at the top dose activity change, negative = inhibition, actives largely listed as inhibitors; 580,000 tested, 1.1% active; AID 1671190, 2021; further: potency means the concentration at half of the fitted maximal effect
Target sequence (P18054 whole entry, looked up): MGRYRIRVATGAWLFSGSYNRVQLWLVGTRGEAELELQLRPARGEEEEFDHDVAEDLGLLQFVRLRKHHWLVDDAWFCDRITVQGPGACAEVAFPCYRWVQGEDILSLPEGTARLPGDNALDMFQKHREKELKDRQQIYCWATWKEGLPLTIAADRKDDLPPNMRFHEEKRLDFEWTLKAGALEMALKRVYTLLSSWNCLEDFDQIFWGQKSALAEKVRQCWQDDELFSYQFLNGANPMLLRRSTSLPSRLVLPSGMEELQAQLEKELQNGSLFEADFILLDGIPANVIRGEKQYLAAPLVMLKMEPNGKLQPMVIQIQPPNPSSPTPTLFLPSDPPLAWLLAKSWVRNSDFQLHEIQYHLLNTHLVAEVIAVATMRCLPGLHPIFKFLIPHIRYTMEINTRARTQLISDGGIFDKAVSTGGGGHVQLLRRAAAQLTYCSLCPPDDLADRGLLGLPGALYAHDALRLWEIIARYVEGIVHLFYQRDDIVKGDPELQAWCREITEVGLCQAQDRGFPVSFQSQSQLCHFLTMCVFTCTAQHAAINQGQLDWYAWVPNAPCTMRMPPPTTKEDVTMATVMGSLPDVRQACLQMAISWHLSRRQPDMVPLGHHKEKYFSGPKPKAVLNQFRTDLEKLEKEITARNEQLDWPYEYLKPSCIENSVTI
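Hydroperoxide product was detected by ferrous iron/xylenol orange as the 573 to 405 nm absorbance ratio. Arachidonic acid at 40 uM (final) was turned over for 30 min at room temperature by 150 nM human 12hLO, pH 7.0 Hepes buffer, after 15 min compound preincubation.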
IL-1B inflam inh: qHTS for Inhibitors of Inflammasome Signaling: IL-1-beta AlphaLISA Primary Screen; AID 743279, 2014; 360,000 tested, 4.7% active; activity change, % at 57.5 µM; THP-1 LPS/ATP IL-1B secretion, AlphaLISA, 16 h; active compounds read low; in the data active means activity change below about -50%; inconclusive means mostly about -30% to -49%
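THP-1 cells pretreated 1 hr with compounds (up to 57.5 uM final), then stimulated with LPS (250 ng/mL final) plus ATP (1.25 mM final); secreted IL-1B measured by AlphaLISA after 16 hr, decreased signal indicating inhibition.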
TDP1 cell noCPT: qHTS for Inhibitors of human tyrosyl-DNA phosphodiesterase 1 (TDP1): qHTS in cells in absence of CPT. DT40 Tdp1-/- hTDP1 cells, no CPT, ATP luminescence, 48 h. Potency, µM (titrated, usually from 46.2 µM), without a hit: at the highest dose activity change, negative = growth inhibition, actives largely listed as inhibitors. 420,000 tested, 15% active. AID 686978, 2013; further: potency means the concentration at half of the fitted maximal effect; nearly all actives have a fitted effect of over 55% in size
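No-CPT arm: Tdp1-/-;hTDP1 DT40 cells (400/well) plus compounds, incubated ≥48 hr at 37 °C. Readout CellTiter-Glo luminescence.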
HT1080 IDH1KD tx: qHTS for induction of synthetic lethality in tumor cells producing 2HG: qHTS for the HT-1080-IDH1KD cell line | HT-1080 IDH1 knockdown viability, ATP luminescence, 48 h | Potency, µM (series often up to 46.1 µM), inactives show top-dose activity, negative = toxicity, actives largely listed as cytotoxic | 360,000 tested, 2% active;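 further: potency means the concentration at half of the fitted maximal effect; 0% = DMSO wells and -100% = cell-free medium wells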
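IDH1KD HT-1080 cells, 750/well, RPMI + 5% FBS; compound pinned after 2 h settling; 48 h, 37 °C; CellTiter-Glo luminescence; % activity normalised to DMSO and no-cell wells; curves fitted, classed by r2 and efficacy.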
HT1080-NT tox: qHTS for induction of synthetic lethality in tumor cells producing 2HG: qHTS for the HT-1080-NT fibrosarcoma cell line. HT-1080-NT fibrosarcoma viability, CellTiter-Glo ATP luminescence, 48 h. Potency, µM (top dose mostly 46.1 µM), for the others: at the highest dose activity, negative = less viability, most hits filed as cytotoxic. 360,000 tested, 1.6% active;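 further: NT is the 2HG producing partner of a matched IDH1 knockdown line; potency means the concentration at half of the fitted maximal effect; 0% = DMSO-treated cells and -100% = media-only wells without cells; nearly all actives have a fitted effect of over 55% in size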
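Luminescent CellTiter-Glo readout after 48 hours of compound exposure at 37 degrees C defined viability of HT-1080-NT cells. Activity was normalized to DMSO wells and cell-free media wells; concentration-response curves were fitted and assigned curve classes.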
Numbers without * were called inactive; ? = inconclusive; / = not tested or not shown; [ ] = dose if it differs, or a comment. Only a selection was taken, and hits are over-represented in it overall. Unless noted, the call rests on the fitted dose curve; in most records, active means well fitted curve in the direction sought with a large enough effect; inconclusive means small, poorly fitted or top-dose-only effect, or another doubt; inactive means no such curve, though single readings can be large; an effect the other way counts as inactive or inconclusive. Unless noted, on the % scale 0 is the no-effect control and ±100 the full control effect.

SMILES | TDP1 cell CPT | ALOX12 inh | IL-1B inflam inh | TDP1 cell noCPT | HT1080 IDH1KD tx | HT1080-NT tox
COc1c(OC(C)=O)ccc(/C=C/c2ccc3ccccc3n2)c1[N+](=O)[O-] | ? | -17% | -5 | ? | ? | ?
COc1ccc(OC)c(NS(=O)(=O)c2ccc(-c3cc(C)no3)s2)c1 | 1.3µM* | -23% | / | 0.58µM* | / | /
COC(=O)CNC(=O)C1(c2ccccc2)CCC1 | / | 14% | / | / | / | /
O=C(COC(=O)/C=C/c1ccc(F)cc1)NCc1ccc2c(c1)OCO2 | -6% | 1% | 4 | -3% | 11% | 10%
CC1Cc2cc(C(=O)c3cc4cc(Cl)ccc4o3)ccc2N1S(C)(=O)=O (centres undefined) | / | 16% | / | / | / | /
O=C(N/N=C/c1ccc(-c2ccc([N+](=O)[O-])cc2)o1)C(O)c1ccccc1 (centres undefined) | ? | -29% | -249* | ? | -1% | -1%
Cc1cc(C(=O)COc2cccnc2[N+](=O)[O-])c(C)n1Cc1cccs1 | ? | ? | -17 | ? | -2% | ?
O=C(Nc1cccc(-c2ccc(N3CCOCC3)nn2)c1)c1ccccc1Cl | -30% | 9% | -9 | -22% | 5% | -4%
COCCOC(=O)c1c(C)oc2ccc(OCC=C(C)C)cc12 | -5% | 3% | 39 | -17% | 14% | 1%
O=C(CN1C2=NCCCN2c2ccccc21)c1ccc(Cl)cc1Cl | 21µM* | -9% | -19 | 15µM* | -28% | -18%
COc1cc([C@@H]2c3cc4c(cc3C(OC3OC5COC(C)OC5C(O)C3O)C3COC(=O)[C@@H]32)OCO4)cc(OC)c1O (some centres undefined) | 0.19µM* | / | / | 0.21µM* | / | /
CCOC(=O)C(C)Sc1nc2c(cnn2-c2ccc(F)cc2)c(=O)[nH]1 (centres undefined) | 21µM* | 12% | 75 | ? | -7% | -10%
COc1ccccc1NS(=O)(=O)c1cc(NC(=S)Nc2cc(C)cc(C)c2)ccc1Cl | 12µM* | ? | ? | 5.2µM* | 10% | 11%
CN(C)CCNC(=O)c1c(CSc2ccc(Cl)cc2)noc1C(=O)NCc1ccccc1 | 18µM* | ? | -4 | 16µM* | 9% | 7%
Cc1c(C(=O)NCc2ccccc2CN2CCCC2)oc2ccc(F)cc12 | 21µM* | 251% | -1 | ? | -18% | 8%[9.24 µM]
CNC(=S)Nc1ccc(-c2nc3ccc(C)cc3s2)cc1 | 2% | ? | ? | ? | 2% | ?
Cc1csc(NC(=O)CSc2nc(C)nc3c2c(=O)n(C)c(=O)n3C)n1 | ? | 14% | 24 | 21µM* | 2% | -21%
Cc1nn(CCC(=O)NNC(=S)NCC(C)C)c(C)c1Br | 7.3µM* | 5% | 12 | 6.5µM* | 1.3µM* | 1.1µM*
FC(F)(F)c1cc(-c2cccs2)nc2c(-c3ccccc3)cnn12 | / | 68% | / | / | / | /
Cc1cc(N2CCN(C)CC2)nc2ccc(NC(=O)Nc3ccc(F)cc3F)cc12 | ? | ? | / | -75% | / | /
Cn1c(=O)c2cc(NC(=O)NCCc3ccccc3)ccc2n1Cc1cccc(C(F)(F)F)c1 | ? | -13% | -10 | 23µM* | ? | ?
